# PubChem BioAssay (Tox21)
# Values joined by “and” are separate entries in the source; they are usually repeats but may differ in a detail not shown here. Identical values can stand only once. Results filed as inconclusive are left out. Where a call stands in place of a potency, no number is given. Active and inactive are the calls of the source. Calls follow the shape of the dose curve; as a rule, active = well fitted curve in the direction sought with a large enough effect in the repeat runs; inconclusive = weak or mixed curves; inactive = no such curve, though single readings can be large; an effect the other way counts as inactive or inconclusive.
# Biological target: Cytochrome P450 1A2 (Homo sapiens) (UniProt P05177)
# Sequence (P05177 whole entry, looked up): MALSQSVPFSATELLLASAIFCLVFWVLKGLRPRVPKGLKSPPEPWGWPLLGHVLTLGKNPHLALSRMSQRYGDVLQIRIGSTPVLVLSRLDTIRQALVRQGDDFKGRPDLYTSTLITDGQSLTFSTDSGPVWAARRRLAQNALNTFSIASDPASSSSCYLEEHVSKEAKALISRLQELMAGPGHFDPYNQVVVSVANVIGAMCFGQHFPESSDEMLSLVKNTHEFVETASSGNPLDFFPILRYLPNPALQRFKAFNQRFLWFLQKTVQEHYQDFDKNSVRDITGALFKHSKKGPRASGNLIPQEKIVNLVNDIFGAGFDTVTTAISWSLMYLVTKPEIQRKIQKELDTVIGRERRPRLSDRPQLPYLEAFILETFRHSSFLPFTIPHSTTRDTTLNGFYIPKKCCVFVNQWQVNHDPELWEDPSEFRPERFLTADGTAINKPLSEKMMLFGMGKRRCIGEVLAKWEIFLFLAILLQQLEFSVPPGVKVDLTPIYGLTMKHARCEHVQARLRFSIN
# Experiment: Cytochrome P450 Family 1 Subfamily A Member 2 (CYP1A2) small molecule antagonists: luciferase reporter qHTS assay (AID 1671199)
# Settings: P450-Glo CYP1A2 enzyme, luciferin luminescence, 1 h; series mostly up to 115 µM
# Method in brief: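 Steps: enzyme-substrate mix dispensed; test compounds and furafylline control pinned in; 10 min room temperature; NADPH regeneration solution added, 1 h; reaction stopped with luciferin detection reagent; luminescence read after 20 min.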
# Also: nearly all actives have a fitted effect of over 50% in size.
# Potency is read from the fitted curve at half-maximal effect.
row,SMILES,Potency
1,Nc1ccc(Sc2ccc(N)cc2)cc1,35.6 µM (active)
2,Oc1ccccc1Br,inactive
3,COc1ccc(N)cc1N,6.53 µM (active) and 38.3 µM (active)
4,CC(C)CCCCCOC(=O)c1ccccc1C(=O)OCCCCCC(C)C,35.2 µM (active)
5,O=[N+]([O-])c1c2ccccc2cc2ccccc12,0.3 µM (active)
6,S=C=Nc1cccc2ccccc12,8.85 µM (active)
7,CC(C)C(=O)Cl,inactive
8,O=C(O)c1cc[c]([Hg][Cl])cc1,17.8 µM (active)
9,O=C/C(Cl)=C(/Cl)C(=O)O,inactive
10,CC(=[OH+])/C=C(/C)[O-].CC(=[OH+])/C=C(\C)[O-].CC(=[OH+])/C=C(\C)[O-].[Al],inactive
11,CCOC(=O)C1(c2ccccc2)CCN(CCC(C#N)(c2ccccc2)c2ccccc2)CC1,inactive
12,CCOP(=O)(NC(C)C)Oc1ccc(SC)c(C)c1 (stereo unspecified),2.75 µM (active)
13,Oc1ccc2ccc3cccc4ccc1c2c34,0.894 µM (active)
14,CN(CCCC(O)c1cccnc1)N=O (stereo unspecified),inactive
15,C[C@]12CC[C@@H]3c4ccc(OC(=O)N(CCCl)CCCl)cc4CC[C@H]3[C@@H]1CC[C@@H]2O,inactive
16,COc1ccc(/C(=C/C(=O)N2CCOCC2)c2ccc(Cl)cc2)cc1OC,inactive
17,CC(C)[C@H](C(=O)OC(C#N)c1cccc(Oc2ccccc2)c1)c1ccc(OC(F)F)cc1 (stereo partly specified),inactive

row,SMILES,Potency
1,O=[N+]([O-])c1ccc2ccc3cccc4ccc1c2c34,0.224 µM (active)
2,Oc1ccc(C2(c3ccc(O)cc3)c3ccccc3-c3ccccc32)cc1,79.6 µM (active)
3,N#CSCSC#N,23 µM (active) and 28 µM (active)
4,BrCBr,inactive
5,ClC(Cl)=C(c1ccc(Cl)cc1)c1ccc(Cl)cc1,5.78 µM (active) and 5.64 µM (active)
6,CC(Cl)CN(C)C (stereo unspecified),inactive
7,O=C1C=CC(=O)c2ccccc21,25.2 µM (active)
8,C[C@]12CC[C@H](O)C[C@H]1CC[C@@H]1[C@@H]2C[C@@H](O)[C@]2(C)[C@@H](C3=CC(=O)OC3)CC[C@]12O,inactive
9,COc1ccc(OC)c(CC(C)N)c1 (stereo unspecified),inactive
10,CCCCOP(=O)(CCCC)OCCCC,31.7 µM (active)
11,CC(C)(c1ccc(O)c(-c2ccccc2)c1)c1ccc(O)c(-c2ccccc2)c1,35.6 µM (active)
12,N#Cc1ccc(O)cc1,inactive
13,C1CCC2CCCCC2C1 (stereo unspecified),inactive
14,CC1(C)CC/C(=C/c2ccc(Cl)cc2)C1(O)Cn1cncn1 (stereo unspecified),35.4 µM (active)
15,Cc1ccc(CCl)cc1,inactive
16,CCc1ccccc1C,inactive

# Biological target: Voltage-gated inwardly rectifying potassium channel KCNH2 (Homo sapiens) (UniProt Q12809)
# Sequence (Q12809 whole entry, looked up): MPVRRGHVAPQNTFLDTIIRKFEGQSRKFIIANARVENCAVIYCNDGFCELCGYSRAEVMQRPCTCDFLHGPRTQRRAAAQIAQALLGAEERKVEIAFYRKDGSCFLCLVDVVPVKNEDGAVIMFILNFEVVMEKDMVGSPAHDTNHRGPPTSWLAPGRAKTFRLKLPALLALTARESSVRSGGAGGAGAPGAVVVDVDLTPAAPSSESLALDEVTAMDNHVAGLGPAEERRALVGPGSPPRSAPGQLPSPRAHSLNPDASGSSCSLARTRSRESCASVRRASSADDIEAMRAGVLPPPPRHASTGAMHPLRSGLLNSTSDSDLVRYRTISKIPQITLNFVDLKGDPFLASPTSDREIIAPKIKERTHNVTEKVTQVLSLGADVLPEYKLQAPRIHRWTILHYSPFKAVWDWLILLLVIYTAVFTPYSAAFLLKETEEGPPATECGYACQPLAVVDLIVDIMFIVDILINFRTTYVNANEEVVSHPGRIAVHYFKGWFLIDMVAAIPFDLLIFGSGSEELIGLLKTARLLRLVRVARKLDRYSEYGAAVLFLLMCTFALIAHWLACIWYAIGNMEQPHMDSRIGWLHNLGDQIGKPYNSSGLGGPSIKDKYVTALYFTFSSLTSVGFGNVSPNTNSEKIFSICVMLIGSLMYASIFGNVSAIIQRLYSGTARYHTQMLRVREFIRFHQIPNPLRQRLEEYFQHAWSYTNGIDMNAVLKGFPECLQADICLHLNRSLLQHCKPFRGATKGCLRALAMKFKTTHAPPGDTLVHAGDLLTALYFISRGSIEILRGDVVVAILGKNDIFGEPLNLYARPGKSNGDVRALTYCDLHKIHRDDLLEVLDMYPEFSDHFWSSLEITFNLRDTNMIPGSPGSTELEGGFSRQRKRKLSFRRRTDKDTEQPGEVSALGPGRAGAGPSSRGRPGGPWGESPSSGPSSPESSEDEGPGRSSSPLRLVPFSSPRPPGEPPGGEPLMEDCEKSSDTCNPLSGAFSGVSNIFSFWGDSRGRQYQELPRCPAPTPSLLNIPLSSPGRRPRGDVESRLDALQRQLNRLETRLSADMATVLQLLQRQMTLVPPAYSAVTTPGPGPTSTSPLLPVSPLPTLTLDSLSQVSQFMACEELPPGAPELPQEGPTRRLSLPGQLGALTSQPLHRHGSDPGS
# Experiment: Human Ether-a-go-go-Related Gene (hERG) channel small molecule antagonists: fluorescence cell-based qHTS assay (AID 1671200)
# Settings: hERG-U2OS cells, FluxOR thallium flux fluorescence; series mostly up to 76.8 µM
# Method in brief: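 Read-out: thallium influx as a surrogate for potassium, tracked as fluorescence (480 nm ex/540 nm em) every second for 2 min after Stimulus Buffer addition in dye-loaded hERG-U2OS cells.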
row,SMILES,Potency
1,Nc1ccc(Sc2ccc(N)cc2)cc1,inactive
2,Oc1ccccc1Br,inactive
3,COc1ccc(N)cc1N,inactive
4,CC(C)CCCCCOC(=O)c1ccccc1C(=O)OCCCCCC(C)C,inactive
5,O=[N+]([O-])c1c2ccccc2cc2ccccc12,inactive
6,S=C=Nc1cccc2ccccc12,inactive
7,CC(C)C(=O)Cl,inactive
8,O=C(O)c1cc[c]([Hg][Cl])cc1,inactive
9,O=C/C(Cl)=C(/Cl)C(=O)O,inactive
10,CC(=[OH+])/C=C(/C)[O-].CC(=[OH+])/C=C(\C)[O-].CC(=[OH+])/C=C(\C)[O-].[Al],inactive
11,CCOC(=O)C1(c2ccccc2)CCN(CCC(C#N)(c2ccccc2)c2ccccc2)CC1,0.601 µM (active)
12,CCOP(=O)(NC(C)C)Oc1ccc(SC)c(C)c1 (stereo unspecified),inactive
13,Oc1ccc2ccc3cccc4ccc1c2c34,inactive
14,CN(CCCC(O)c1cccnc1)N=O (stereo unspecified),inactive
15,C[C@]12CC[C@@H]3c4ccc(OC(=O)N(CCCl)CCCl)cc4CC[C@H]3[C@@H]1CC[C@@H]2O,inactive
16,COc1ccc(/C(=C/C(=O)N2CCOCC2)c2ccc(Cl)cc2)cc1OC,12.3 µM (active)
17,CC(C)[C@H](C(=O)OC(C#N)c1cccc(Oc2ccccc2)c1)c1ccc(OC(F)F)cc1 (stereo partly specified),inactive

row,SMILES,Potency
1,O=[N+]([O-])c1ccc2ccc3cccc4ccc1c2c34,inactive
2,Oc1ccc(C2(c3ccc(O)cc3)c3ccccc3-c3ccccc32)cc1,inactive
3,N#CSCSC#N,56.2 µM (active) and 43.2 µM (active)
4,BrCBr,inactive
5,ClC(Cl)=C(c1ccc(Cl)cc1)c1ccc(Cl)cc1,39.9 µM (active) and 49 µM (active)
6,CC(Cl)CN(C)C (stereo unspecified),inactive
7,O=C1C=CC(=O)c2ccccc21,21.9 µM (active)
8,C[C@]12CC[C@H](O)C[C@H]1CC[C@@H]1[C@@H]2C[C@@H](O)[C@]2(C)[C@@H](C3=CC(=O)OC3)CC[C@]12O,inactive
9,COc1ccc(OC)c(CC(C)N)c1 (stereo unspecified),inactive
10,CCCCOP(=O)(CCCC)OCCCC,inactive
11,CC(C)(c1ccc(O)c(-c2ccccc2)c1)c1ccc(O)c(-c2ccccc2)c1,inactive
12,N#Cc1ccc(O)cc1,inactive
13,C1CCC2CCCCC2C1 (stereo unspecified),inactive
14,CC1(C)CC/C(=C/c2ccc(Cl)cc2)C1(O)Cn1cncn1 (stereo unspecified),inactive
15,Cc1ccc(CCl)cc1,inactive
16,CCc1ccccc1C,inactive
